In the library only some 1.4% were active in any assay of this set; here they are far more common.
RecA splice inh – Mtb RecA intein splicing inhibitors, primary screen, biochemical, fluorescence, HTS; Protein RecA (Mycobacterium tuberculosis (strain ATCC 25618 / H37Rv)), P9WHJ3; cell-free RecA intein splicing; inhibition, % (no concentration beside the values); 290,000 tested, 0.75% active; AID 2221, 2009; in the data active = inhibition above about 30%;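 note: 0% = vehicle wells and 100% = reference inhibitor control wells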
Target sequence (P9WHJ3 whole entry, looked up, canonical isoform): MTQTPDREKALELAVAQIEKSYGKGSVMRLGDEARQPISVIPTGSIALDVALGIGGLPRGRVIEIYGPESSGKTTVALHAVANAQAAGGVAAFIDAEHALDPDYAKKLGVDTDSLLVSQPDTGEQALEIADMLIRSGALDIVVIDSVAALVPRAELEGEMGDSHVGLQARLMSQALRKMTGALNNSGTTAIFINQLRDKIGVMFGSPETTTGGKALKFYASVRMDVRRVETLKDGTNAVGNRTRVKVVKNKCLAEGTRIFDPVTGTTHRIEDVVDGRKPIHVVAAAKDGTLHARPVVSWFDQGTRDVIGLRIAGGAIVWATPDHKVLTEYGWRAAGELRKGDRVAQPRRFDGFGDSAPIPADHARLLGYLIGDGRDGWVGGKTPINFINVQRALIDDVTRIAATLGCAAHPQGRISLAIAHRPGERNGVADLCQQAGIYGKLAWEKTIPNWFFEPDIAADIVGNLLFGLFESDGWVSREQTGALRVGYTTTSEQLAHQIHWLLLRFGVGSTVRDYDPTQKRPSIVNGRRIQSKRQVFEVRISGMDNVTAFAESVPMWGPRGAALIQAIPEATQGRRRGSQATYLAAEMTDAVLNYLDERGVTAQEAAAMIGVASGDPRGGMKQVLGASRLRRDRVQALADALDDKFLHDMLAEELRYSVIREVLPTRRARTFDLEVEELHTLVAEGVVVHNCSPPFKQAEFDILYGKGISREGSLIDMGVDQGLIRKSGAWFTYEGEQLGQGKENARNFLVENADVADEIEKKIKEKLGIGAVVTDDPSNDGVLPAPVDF
Mtb hypoxia inh – PubChem AID 1159583. 300,000 tested, 0.1% active. fluorescence inhibition, % (no concentration beside the values). M. tuberculosis hypoxia-regulated fluorescent reporter, fluorescence; in the data active = fluorescence inhibition mostly above about 23%, no sharp cut-off; inactive = mostly below about 17%
PrP UTR inh – inhibition of PrP 5' UTR reporter expression. cell-based PrP 5' UTR mRNA reporter, plate reader. inhibition, % (test concentration not listed). 340,000 tested, 0.35% active; in the data active = inhibition above about 52%; note: 0 = median of the neutral control wells
PrPC surface inh – inhibitors of human cell surface prion protein PrPC, primary screen, cell-based, TR-FRET | Major prion protein (Homo sapiens), P04156 | 370,000 tested, 0.43% active | TR-FRET read-out | AID 720596, 2013 | inhibition, % at 13.8 µM; in the data active = inhibition above about 24%; note: 0% = median of the test wells and 100% = reference compound wells
SARS 3CLpro inh – SARS-CoV 3CLpro protease inhibitors, primary screen, biochemical, quenched FRET. recombinant SARS-CoV 3CLpro, quenched FRET peptide cleavage. inhibition, % at 6 µM. 290,000 tested, 0.14% active. Replicase polyprotein 1ab (Severe acute respiratory syndrome coronavirus), P0C6X7; in the data active = inhibition above about 12%
BJeLR viability – MLPCN primary cell-based screen for lethality selective to Ras in HRASV12 cells; inhibition, % (test concentration not listed); BJeLR (HRASV12) viability, CellTiter-Glo ATP luminescence, 48 h; 300,000 tested, 0.17% active; in the data active = inhibition above about 50%
* marks the source's active call; other numbers are inactive results; x = no result given.

SMILES	RecA splice inh	Mtb hypoxia inh	PrP UTR inh	PrPC surface inh	SARS 3CLpro inh	BJeLR viability
COc1cccc(C2C(C#N)=C(N)Oc3c2oc(CO)cc3=O)c1 (stereo not given)	-2	5	-7	-12	-4	-1
COC(=O)C1=C(c2ccc3ccccc3c2)CC2CCC1N2C(=O)NC(C)C (stereo not given)	x	8	x	x	x	x
COc1cc(C=C(c2nc3ccccc3s2)c2nc3ccccc3s2)ccc1O	51*	7	-27	-1	-3	-8
CCCNS(=O)(=O)c1ccc(CCC(=O)Nc2cc(Cl)ccc2Oc2ccccc2)cc1	6	14	3	7	3	2
Cc1ccc2cc(C=NNC(=O)c3ccccc3[N+](=O)[O-])c(Cl)nc2c1	x	-4	x	x	x	x
COc1ccc(S(=O)(=O)N2c3ccc(F)cc3CCC2C)cc1 (stereo not given)	10	7	50	15	x	62*
COc1ccc(OCC(=O)NC(=S)Nc2ccc(N3CCOCC3)c(Cl)c2)cc1	2	38*	-15	x	1	-2
Cc1ccc(C)c(-c2ccc(=O)n(Cc3cccc(Br)c3)n2)c1	30*	14	-12	-5	-2	1
O=C(Cc1ccc(Cl)cc1)c1c[nH]c(C(=O)NCc2cccnc2)c1	1	-2	-9	4	3	78*
C#CCOCCOCCOCCNc1nc(N2CCN(C(=O)C(CCCCN)n3cc(C(N)C(C)CC)nn3)CC2)nc(N2CCN(C(=O)C(Cc3cc4ccccc4[nH]3)n3cc(C(N)C(C)CC)nn3)CC2)n1 (stereo not given)	x	8	x	x	x	x
CC(=O)CSc1ncnc2nc[nH]c12	-4	4	-9	10	-5	2
O=C(CCCN1C(=O)/C(=C\c2cccs2)SC1=S)Nc1ccc(O)cc1	67*	3	-14	-4	1	1
Cc1cc(C)nc(NN=Cc2cccc(Cl)c2)n1	x	1	x	x	x	x
CCN(CC)c1ccc(/C=C2\C(=O)NC(=S)N(c3ccc(OC)cc3OC)C2=O)o1	-4	54*	-19	x	x	-9
CCOC(=O)Cc1c(C)c2c(C)[nH]nc2oc1=O	39*	5	-11	1	0	1
CN(C)CCN1C(=O)C(=O)C(=C(O)c2ccc(OCc3ccccc3)cc2)C1c1ccncc1 (stereo not given)	x	9	x	x	x	x
Cc1cc(Cl)n2c(nc3ccccc32)c1C#N	5	x	25	-6	-4	61*
NC[C@H](Cc1ccccc1)NCCCCC1CCCCC1	x	x	-25	-1	x	x
COc1ccc(C=C2c3ccccc3C(=O)c3ccccc32)c(OC)c1	x	x	46	-4	-2	53*
N#CCn1c(CCl)nc2ccccc2c1=O	38*	x	-21	-1	1	4
O=C(NCc1nc2ccccc2[nH]1)C1=CC(c2ccc(C(F)(F)F)cc2)CC(OCc2ccc(CO)cc2)O1 (stereo not given)	x	6	x	x	x	x
COC(=O)c1c(C)oc2ccc(N(C(=O)c3ccncc3)S(=O)(=O)c3ccc(C)cc3C)cc12	56*	-4	-29	6	-3	15
Cc1ccc(NC(=O)Nc2ccno2)cc1	0	89*	x	13	8	-11
COc1ccc(CN2C(=O)C(Cc3ccccc3)Nc3ncnc(N4CCc5ccccc5C4)c32)cc1 (stereo not given)	35*	x	x	x	x	-5
CCn1c2ccccc2c2cc(Nc3cc(C)nc4ncnn34)ccc21	8	11	68*	21	2	35
SMILES	RecA splice inh	Mtb hypoxia inh	PrP UTR inh	PrPC surface inh	SARS 3CLpro inh	BJeLR viability
CCn1cc(C(=O)NCc2ccco2)c(=O)c2cc(S(=O)(=O)N3CC(C)CC(C)C3)ccc21 (stereo not given)	-2	6	-20	8	-3	88*
CC1=NNC(=O)C1Cc1ccc(F)cc1 (stereo not given)	97*	-1	-15	-5	1	-3
CC(=O)C(Sc1ncnc2c1nnn2-c1ccc(F)cc1)C(=O)N(C)C (stereo not given)	40*	13	x	-2	1	-5
O=c1oc(-c2ccc(F)cc2)nc2ccsc12	26	13	-9	-2	0	12
CN(C)S(=O)(=O)Oc1cccc(C(=O)Nc2ccc(Cl)c(Cl)c2)c1	x	-9	-110	23	4	6
NC1=NC(=O)/C(=C\c2ccc(O)c([N+](=O)[O-])c2)S1	4	56*	-7	-13	0	0
O=C1CCC(C(=O)N2CSCC2C(=O)O)N1 (stereo not given)	x	-3	x	x	x	x
CC(NC(=O)OCc1ccccc1)c1nnc(C(C)NC(=O)OCc2ccccc2)o1 (stereo not given)	x	13	x	x	x	x
CC(C)c1ccc(NS(=O)(=O)c2ccc(-n3cccn3)cc2)cc1	2	2	-30	11	6	4
NC(=O)NN=Cc1cn(CC(=O)Nc2ccc(F)cc2)c2ccccc12	x	70*	x	x	x	x
COC(=O)C1CC1C(NC(=O)c1cnccn1)c1ccccc1 (stereo not given)	x	12	x	x	x	x
COC(=O)c1ccc2c(c1)C(C)(C)C(/C=C/c1ccc(OC)c(OC)c1OC)=[N+]2C	2	x	-24	12	4	52*
CC(C)(C)OC(=O)NCCCCC(NC(=O)c1nc[nH]c1C(=O)N1CCN(c2ccccc2)CC1)C(=O)OC(C)(C)C (stereo not given)	x	-15	x	x	x	x
COC1OC2O[C@@]3(C)CCC4C(C)CCC(C1C)[C@@]24OO3 (stereo not given in full)	x	90*	x	x	x	x
Nc1c(C(=O)NCCCc2ccccc2)c2nc3ccccc3nc2n1Cc1cccs1	32*	-6	-27	6	2	-6
C#CCCOC(=O)N1C2=NC(C(=O)OC)=C(C(=O)OC)C3N(C)c4ccccc4[C@]23CC1CO (stereo not given in full)	x	2	x	x	x	x
CN(Cc1cnc2nc(N)nc(N)c2n1)c1ccc(C(=O)N[C@@H](CCC(=O)O)C(=O)O)cc1	-14	x	45	-14	x	76*
Cc1ccc2c(c1)COc1c3ccc(C(=O)NC(CO)C(C)C)cc3nn1-2 (stereo not given)	x	10	x	x	x	x
COc1cc(C(=O)NCC(=O)N/N=C/c2cccc(OC(=O)c3ccco3)c2)cc(OC)c1OC	39*	x	-30	-3	-2	-4
COC1CC(OC2CCC3(C)C(CCC4C3CCC3(C)C(C5=CC(=O)OC5)C(OC(C)=O)CC43O)C2)OC(C)C1OC1OC(COC2OC(CO)C(O)C(O)C2O)C(O)C(O)C1O (stereo not given)	0	x	x	x	x	51*
CCOC(=O)C1Nc2c(F)cc(C)cc2C2c3ccccc3CC12 (stereo not given)	45*	7	-10	-2	x	-1
Cc1cc(NN=C2CCCc3ccccc32)nc2ccccc12	x	-16	x	x	x	x
CC(=NNc1ccc([N+](=O)[O-])cc1)c1ccc(-n2nncc2C(C)(C)C)cc1	x	6	x	x	x	x
COc1cc(C2(c3ccc(O)c(OC)c3)C(=O)Nc3c(C)cc(Br)cc32)ccc1O	42*	9	-10	-6	x	-5
CCOC(=O)N1CC=C2C(C#N)=C(N)C(C#N)(C#N)[C@H](c3ccc(OCC)c(OCC)c3)[C@H]2C1	8	-1	-40	-6	1	2
C=CCCC(Cc1ccc(F)cc1)C(=O)OCCNC(=O)C(CC=C)CC(=O)NC(CO)Cc1ccccc1 (stereo not given)	x	9	x	x	x	x
COc1cc(C2C(C#N)=C(N)Oc3n[nH]c(-c4cccnc4)c32)ccc1OCC(N)=O (stereo not given)	46*	15	-35	2	-4	-9
O=C(COc1ccccc1)N1c2ccccc2Sc2ccccc21	3	15	-20	-2	0	-3
C=CCC(CC(=O)NCCO)C(=O)NC(COC(=O)C(CC=C)CC(=O)OC(C)(C)C)c1ccccc1 (stereo not given)	x	9	x	x	x	x
COc1ccc2ccc3c(c2c1)N=CC1(O3)N(C)c2ccccc2C1(C)C (stereo not given)	76*	11	-13	x	0	-2

Compound activity: PubChem BioAssay, several laboratories
